Assay results published in PubChem BioAssay (EPA / NIEHS).
Calls of active or inactive are those of the source. The calls were made as follows: active = hit-call score of the fitted dose curve at least 0.9, where 1 is the maximum; inactive = score below 0.9.

Key:
[1] = read-out: Interleukin-1 alpha (IL1a), IL1A (gene 3552); test: BSK_KF3CT_IL1a: BioMAP Diversity Plus: KF3CT Assay for Interleukin-1 alpha (IL1a) Biomarker Activity (AID 2283070); conditions: primary human keratinocytes with fibroblasts; actives raise or lower the signal
Method in brief: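 Human keratinocyte plus foreskin fibroblast primary co-culture, sampled 24 h after chemical dosing. IL-1a measured by ELISA; responses fitted bidirectionally against DMSO baseline (negative control), so gain or loss of signal both count.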

[2] = read-out: TIMP metallopeptidase inhibitor 2 (TIMP2), TIMP2 (gene 7077); test: BSK_KF3CT_TIMP2: BioMAP Diversity Plus: KF3CT Assay for TIMP metallopeptidase inhibitor 2 (TIMP2) Biomarker Activity (AID 2283071); conditions: primary human keratinocytes with fibroblasts; actives raise or lower the signal
Method in brief: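 Human primary keratinocyte/foreskin fibroblast co-culture dosed with chemical and sampled at 24 h. TIMP-2 levels quantified by ELISA; bidirectional fitting against DMSO negative control as baseline.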

[3] = read-out: Transforming growth factor beta 1 (TGFb1), TGFB1 (gene 7040); test: BSK_KF3CT_TGFb1: BioMAP Diversity Plus: KF3CT Assay for Transforming growth factor beta 1 (TGFb1) Biomarker Activity (AID 2283072); conditions: primary human keratinocytes with fibroblasts; actives raise or lower the signal
Method in brief: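 Human keratinocyte plus foreskin fibroblast primary co-culture, dosed with chemical for 24 h. TGF-b1 quantified by ELISA. Activity fitted bidirectionally against DMSO negative control as baseline.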

[4] = read-out: C-C motif chemokine 2 (Homo sapiens) (UniProt P13500); test: BSK_KF3CT_MCP1: BioMAP Diversity Plus: KF3CT Assay for Monocyte Chemoattractant Protein 1 (MCP1/CCL2) Biomarker Activity (AID 2283073); conditions: primary human keratinocytes with fibroblasts; actives raise or lower the signal
Method in brief: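 ELISA read-out of MCP-1, 24 h post-dose, in primary human skin keratinocytes co-cultured with fibroblasts. Parallel SRB staining monitors cytotoxicity; changes fitted both directions relative to DMSO.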

[5] = read-out: Matrix Metallopeptidase 9 (MMP9), MMP9 (gene 4318); test: BSK_KF3CT_MMP9: BioMAP Diversity Plus: KF3CT Assay for Matrix Metallopeptidase 9 (MMP9) Biomarker Activity (AID 2283074); conditions: primary human keratinocytes with fibroblasts; actives raise or lower the signal;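 as to AC50: MMP9 protein level quantified by ELISA in the co-culture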
Method in brief: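 Keratinocyte plus foreskin fibroblast human primary skin co-culture was dosed with chemical and MMP-9 was quantified by ELISA 24 h later. Bidirectional curve fitting used DMSO as negative control and activity baseline.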

[6] = read-out: urokinase plasminogen activator (uPA), PLAU (gene 5328); test: BSK_KF3CT_uPA: BioMAP Diversity Plus: KF3CT Assay for urokinase plasminogen activator (uPA) Biomarker Activity (AID 2283075); conditions: primary human keratinocytes with fibroblasts; actives raise or lower the signal
Method in brief: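 Human keratinocyte plus foreskin fibroblast primary co-culture exposed to chemical for 24 h. uPA levels were quantified by ELISA, and activity was fitted bidirectionally against a DMSO negative-control baseline.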

[7] = read-out: CD40, CD40 (gene 958); test: BSK_LPS_CD40: BioMAP Diversity Plus: LPS Assay for CD40 Biomarker Activity (AID 2283076); conditions: primary human HUVEC with PBMC; actives raise or lower the signal
Method in brief: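 In the LPS system of human endothelial cells with peripheral blood mononuclear cells, CD40 levels were read by ELISA 24 h post-treatment. Signal changes in either direction were fitted against the DMSO baseline, with parallel SRB protein staining.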

[8] = read-out: E-selectin (Homo sapiens) (UniProt P16581); test: BSK_LPS_Eselectin: BioMAP Diversity Plus: LPS Assay for Eselectin Biomarker Activity (AID 2283077); conditions: primary human HUVEC with PBMC; actives raise or lower the signal
Method in brief: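 E-selectin ELISA on LPS-stimulated endothelial cell/PBMC co-cultures, read 24 h post-treatment; gains and losses fitted against DMSO. Parallel SRB staining (0.1% SRB after 10% TCA fixation, 560 nm) flags overt cytotoxicity.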

[9] = read-out: Interleukin-8 (IL8), CXCL8 (gene 3576); test: BSK_LPS_IL8: BioMAP Diversity Plus: LPS Assay for Interleukin-8 (IL8) Biomarker Activity (AID 2283078); conditions: primary human HUVEC with PBMC; actives raise or lower the signal
Method in brief: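 ELISA read-out of IL-8 after 24 h chemical treatment of LPS-activated endothelial/PBMC human primary co-cultures. Changes either up or down relative to DMSO; overt cytotoxicity checked by sulforhodamine B staining in parallel wells.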

[10] = BSK_LPS_SRB: Viability Assessment in the BioMAP Diversity Plus: LPS Assay (AID 2283079); conditions: primary human HUVEC with PBMC;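 also: total protein by sulforhodamine B absorbance as a cytotoxicity measure; measured one day after compound addition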
Method in brief: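 SRB viability endpoint: cells fixed with 10% TCA, stained with 0.1% SRB, read at 560 nm, 24 h post-dose. HUVEC/PBMC co-culture; signal change in either direction scored relative to DMSO.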

[11] = read-out: Interleukin-1 alpha (IL1a), IL1A (gene 3552); test: BSK_LPS_IL1a: BioMAP Diversity Plus: LPS Assay for Interleukin-1 alpha (IL1a) Biomarker Activity (AID 2283080); conditions: primary human HUVEC with PBMC; actives raise or lower the signal
Method in brief: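 Readout is IL-1a level by ELISA, 24 h post-dose, fitted as gain or loss relative to DMSO. System: LPS-activated human primary co-culture of vascular endothelium and peripheral blood mononuclear cells, with parallel SRB total-protein cytotoxicity.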

[12] = read-out: Monocyte Chemoattractant Protein-1 (MCP1), CCL2 (gene 6347); test: BSK_LPS_MCP1: BioMAP Diversity Plus: LPS Assay for Monocyte Chemoattractant Protein-1 (MCP1) Biomarker Activity (AID 2283081); conditions: primary human HUVEC with PBMC; actives raise or lower the signal;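 as to AC50: secreted MCP-1 protein quantified by ELISA in culture supernatant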
Method in brief: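 Secreted MCP-1 read by ELISA at 24 h post-dosing in an LPS-activated co-culture of endothelial cells with peripheral blood mononuclear cells. Fits run in both directions, DMSO as baseline; parallel SRB staining tracks overt cytotoxicity.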

[13] = BSK_LPS_PGE2: BioMAP Diversity Plus: LPS Assay for Prostaglandin E2 (PGE2) Biomarker Activity (AID 2283082); conditions: primary human HUVEC with PBMC; actives raise or lower the signal;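 as to AC50: secreted prostaglandin E2 measured by ELISA in LPS-stimulated co-culture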
Method in brief: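 HUVEC plus PBMC co-culture stimulated with LPS; secreted PGE2 quantified by ELISA 24 h after chemical dosing. Activity fitted bidirectionally against DMSO as negative control and baseline; parallel SRB total-protein staining served as cytotoxicity check.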

[14] = read-out: Macrophage colony-stimulating factor (MCSF), CSF1 (gene 1435); test: BSK_LPS_MCSF: BioMAP Diversity Plus: LPS Assay for Macrophage colony-stimulating factor (MCSF) Biomarker Activity (AID 2283083); conditions: primary human HUVEC with PBMC; actives raise or lower the signal
Method in brief: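 Bidirectional fitting against DMSO was applied to M-CSF levels read by ELISA at 24 h post-dose. The system pairs human umbilical vein endothelium with peripheral blood mononuclear cells; parallel SRB staining tracked cytotoxicity.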

[15] = read-out: Tissue Factor, F3 (gene 2152); test: BSK_LPS_TissueFactor: BioMAP Diversity Plus: LPS Assay for Tissue Factor Biomarker Activity (AID 2283084); conditions: primary human HUVEC with PBMC; actives raise or lower the signal
Method in brief: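 Compound was added to an endothelial cell/PBMC co-culture, and after 24 h tissue factor (CD142) was read by ELISA. Gain or loss of signal was fitted against a DMSO baseline, and parallel SRB staining (560 nm) tracked overt cytotoxicity.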

[16] = read-out: Tumor necrosis factor (Homo sapiens) (UniProt P01375); test: BSK_LPS_TNFa: BioMAP Diversity Plus: LPS Assay for Tumour Necrosis Factor alpha (TNFa) Biomarker Activity (AID 2283085); conditions: primary human HUVEC with PBMC; actives raise or lower the signal;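 also: TNFa protein level quantified by ELISA in the co-culture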
Method in brief: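 Human umbilical vein endothelial cells co-cultured with PBMC were exposed to test chemical and TNFa measured by ELISA 24 h after dosing. Bidirectional curve fitting was done relative to DMSO as negative control and baseline.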

[17] = read-out: Vascular cell adhesion molecule 1 (VCAM1), VCAM1 (gene 7412); test: BSK_LPS_VCAM1: BioMAP Diversity Plus: LPS Assay for Vascular cell adhesion molecule 1 (VCAM1) Biomarker Activity (AID 2283086); conditions: primary human HUVEC with PBMC; actives raise or lower the signal
Method in brief: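 Human umbilical vein endothelial cells co-cultured with peripheral blood mononuclear cells under LPS stimulation were exposed to test chemical for 24 h. VCAM-1 levels were then measured by ELISA, with bidirectional curve fitting relative to DMSO as negative control and baseline.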

[18] = read-out: CD38, CD38 (gene 952); test: BSK_SAg_CD38: BioMAP Diversity Plus: SAg Assay for CD38 Biomarker Activity (AID 2283087); conditions: primary human HUVEC with PBMC; actives raise or lower the signal
Method in brief: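 Fluorescence ELISA of cell-surface CD38 served as the read-out, with either increase or decrease fitted against DMSO controls. Cells were a human umbilical vein endothelium plus PBMC co-culture under SEB/TSST-1 stimulation, measured 24 h after dosing.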

[19] = read-out: CD40, CD40 (gene 958); test: BSK_SAg_CD40: BioMAP Diversity Plus: SAg Assay for CD40 Biomarker Activity (AID 2283088); conditions: primary human HUVEC with PBMC; actives raise or lower the signal
Method in brief: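 CD40 is measured by fluorescence ELISA in an endothelial/PBMC primary human co-culture at 24 h post-dose. Fitting is bidirectional, DMSO baseline. Parallel SRB staining (560 nm) flags cytotoxicity.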

[20] = read-out: CD69, CD69 (gene 969); test: BSK_SAg_CD69: BioMAP Diversity Plus: SAg Assay for CD69 Biomarker Activity (AID 2283089); conditions: primary human HUVEC with PBMC; actives raise or lower the signal;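 also: cell surface CD69 protein quantified by ELISA with fluorescence detection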
Method in brief: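 Primary human vascular co-culture (umbilical vein endothelium with peripheral blood mononuclear cells) exposed to test chemical for 24 h. CD69 levels quantified by fluorescence ELISA; DMSO served as negative control for bidirectional fitting.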

Measured: AC50

Sequence of Tumor necrosis factor (Homo sapiens) (P01375 whole entry, looked up): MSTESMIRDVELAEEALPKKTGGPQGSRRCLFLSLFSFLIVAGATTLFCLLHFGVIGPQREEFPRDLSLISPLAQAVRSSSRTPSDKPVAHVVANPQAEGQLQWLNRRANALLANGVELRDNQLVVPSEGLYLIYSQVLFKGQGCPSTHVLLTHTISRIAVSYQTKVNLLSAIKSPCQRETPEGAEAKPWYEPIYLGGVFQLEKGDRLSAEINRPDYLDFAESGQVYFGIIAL
Sequence of E-selectin (Homo sapiens) (P16581 whole entry, looked up): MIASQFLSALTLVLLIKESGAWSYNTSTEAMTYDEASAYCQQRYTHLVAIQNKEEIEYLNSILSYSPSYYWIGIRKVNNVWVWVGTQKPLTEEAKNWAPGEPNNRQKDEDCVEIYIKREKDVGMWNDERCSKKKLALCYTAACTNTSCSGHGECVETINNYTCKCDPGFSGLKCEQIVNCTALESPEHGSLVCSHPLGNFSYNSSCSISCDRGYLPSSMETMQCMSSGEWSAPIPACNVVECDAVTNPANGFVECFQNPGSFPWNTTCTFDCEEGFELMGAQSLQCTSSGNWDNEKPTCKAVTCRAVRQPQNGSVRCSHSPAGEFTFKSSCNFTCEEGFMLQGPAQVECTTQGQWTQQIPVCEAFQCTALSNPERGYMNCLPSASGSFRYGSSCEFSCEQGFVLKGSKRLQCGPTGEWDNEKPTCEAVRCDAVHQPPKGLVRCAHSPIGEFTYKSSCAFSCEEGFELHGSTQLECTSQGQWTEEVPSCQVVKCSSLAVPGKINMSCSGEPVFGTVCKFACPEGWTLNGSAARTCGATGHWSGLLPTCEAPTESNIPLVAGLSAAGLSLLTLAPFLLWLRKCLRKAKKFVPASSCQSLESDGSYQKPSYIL

CCOP(=S)(Oc1ccc([N+](=O)[O-])cc1)c1ccccc1 (stereo not drawn)
inactive: [1] | [2] | [3] | [4] | [5] | [6] | [7] | [8] | [9] | [10] | [11] | [12] | [13] | [15] | [17]
active: [14] 13.7 µM | [16] 2.84 µM | [18] 14.2 µM | [19] 14 µM

CCNc1nc(Cl)nc(NC(C)(C)C)n1
active: [16] 5.47 µM | [18] 7.93 µM | [19] 20 µM
inactive: [1] | [2] | [3] | [4] | [5] | [6] | [7] | [8] | [9] | [10] | [11] | [12] | [13] | [14] | [15] | [17]

CC(C)Nc1ccc(Nc2ccccc2)cc1
active: [1] 24.4 µM | [2] 28.9 µM | [3] 17.3 µM | [4] 33.3 µM | [5] 20 µM | [6] 31.6 µM | [7] 14 µM | [8] 12.9 µM | [9] 20 µM | [10] 15.8 µM | [11] 9.74 µM | [12] 10.1 µM | [13] 0.0166 µM | [14] 8.91 µM | [15] 8.74 µM | [16] 12.7 µM | [17] 10.2 µM | [18] 4.14 µM | [19] 13.1 µM | [20] 3.37 µM
